Source: PubChem BioAssay AID1159580 (chemical genetic matrix, 2015)
Several values for one entry are separate records, joined by “and”; a condition that tells them apart may be missing. Equal values may be shown once. Screen size: about 5,500 compounds; about 2,000 (36%) were called active. Another 18% or so got no clear call; they are omitted. Rule as the data show it: active = normalized growth mostly below about 0.91 (no sharp cut-off); inconclusive = no clear call, values can overlap the other calls; inactive = mostly above about 0.92. Some of the results follow.

Experiment: chemical genetic growth profiling, strain panel (AID 1159580);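 also: tested at 20 µM; growth read once vehicle control cultures reached saturation at 30 °C; 1 = growth at the plate median or of vehicle wells; lower values mean less growth of the strain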
Conditions: S. cerevisiae deletion strains, growth OD

Measured: normalized growth

CN1CCN(C(c2ccccc2)c2ccccc2)CC1
inactive: locus YAL013W, strain DEP1, active compounds read low 0.996 | locus YAL021C, strain ccr4, active compounds read low 0.973 | locus YAL026C, strain drs2, active compounds read low 0.988 | locus YAL030W, strain snc1, active compounds read low 0.996 | locus YBL061C, strain skt5, active compounds read low 0.993 | locus YBR009C, strain hhf1, active compounds read low 1.01 | locus YBR021W, strain FUR4, active compounds read low 0.998 | locus YBR023C, strain chs3, active compounds read low 0.985 | locus YBR171W, strain sec66, active compounds read low 0.975 | locus YBR229C, strain ROT2, active compounds read low 1.01 | locus YBR231C, strain swc5, active compounds read low 0.966 | locus YBR279W, strain paf1, active compounds read low 0.995 | locus YCL011C, strain gbp2, active compounds read low 0.998 | locus YCL016C, strain dcc1, active compounds read low 0.973 | locus YCL029C, strain bik1, active compounds read low 0.973 | locus YCL069W, strain vba3, active compounds read low 0.995 | locus YCR088W, strain abp1, active compounds read low 0.983 | locus YDL005C, strain med2, active compounds read low 0.969 | locus YDL035C, strain GPR1, active compounds read low 0.984 | locus YDL040C, strain nat1, active compounds read low 0.98 | locus YDL074C, strain BRE1, active compounds read low 0.993 | locus YDL101C, strain DUN1, active compounds read low 1 | locus YDL134C, strain PPH21, active compounds read low 1.01 | locus YDL185W, strain tfp1, active compounds read low 0.942 | locus YDL192W, strain arf1, active compounds read low 0.971 | locus YDR001C, strain nth1, active compounds read low 1.02 | locus YDR069C, strain doa4, active compounds read low 0.964 | locus YDR101C, strain arx1, active compounds read low 0.988 | locus YDR137W, strain rgp1, active compounds read low 0.994 | locus YDR150W, strain NUM1, active compounds read low 0.989 | locus YDR159W, strain sac3, active compounds read low 0.991 | locus YDR162C, strain NBP2, active compounds read low 1.01 | locus YDR195W, strain ref2 0.958 | locus YDR297W, strain sur2, active compounds read low 0.996 | locus YDR318W, strain mcm21, active compounds read low 0.969 | locus YDR334W, strain swr1, active compounds read low 0.977 | locus YDR335W, strain msn5, active compounds read low 0.994 | locus YDR388W, active compounds read low 0.966 | locus YDR392W, strain spt3, active compounds read low 0.915 | locus YDR502C, strain sam2, active compounds read low 0.978 | locus YEL003W, strain gim4, active compounds read low 0.984 | locus YEL037C, strain rad23, active compounds read low 0.988 | locus YEL061C, strain CIN8 (second series), active compounds read low 0.997 | locus YEL061C, strain CIN8, active compounds read low 0.975 | locus YER015W, strain faa2, active compounds read low 0.979 | locus YER016W, strain bim1, active compounds read low 0.971 | locus YER110C, active compounds read low 0.973 | locus YER111C, strain swi4, active compounds read low 0.983 | locus YER155C, strain BEM2 (second series), active compounds read low 0.932 | locus YER155C, strain BEM2, active compounds read low 1 | locus YER167W, strain BCK2, active compounds read low 0.997 | locus YFR010W, strain ubp6, active compounds read low 0.99 | locus YGL078C, strain dbp3, active compounds read low 0.989 | locus YGL086W, strain mad1, active compounds read low 0.983 | locus YGL167C, strain pmr1, active compounds read low 0.98 | locus YGL173C, strain kem1, active compounds read low 0.979 | locus YGL227W, strain vid30, active compounds read low 0.968 | locus YGL240W, strain doc1, active compounds read low 1.01 | locus YGL248W, strain PDE1, active compounds read low 1 | locus YGL253W, strain hxk2, active compounds read low 0.985 | locus YGR078C, strain PAC10, active compounds read low 0.998 | locus YGR135W, strain pre9, active compounds read low 0.979 | locus YGR229C, strain SMI1, active compounds read low 1.03 | locus YGR252W, strain gcn5, active compounds read low 1.03 | locus YHR013C, strain ard1, active compounds read low 0.902 | locus YHR027C, strain rpn1, active compounds read low 0.985 | locus YHR030C, strain SLT2, active compounds read low 0.995 and 0.998 | locus YHR079C, strain IRE1 (second series), active compounds read low 0.969 | locus YHR079C, strain IRE1, active compounds read low 0.992 | locus YHR094C, strain hxt1, active compounds read low 0.965 | locus YHR129C, strain ARP1, active compounds read low 0.999 | locus YHR142W, strain chs7, active compounds read low 1 | locus YHR200W, strain rpn10, active compounds read low 0.966 | locus YIL066C, strain RNR3, active compounds read low 1 | locus YIL073C, strain SPO22, active compounds read low 0.965 | locus YIL125W, strain kgd1, active compounds read low 0.981 | locus YIR030C, strain dcg1, active compounds read low 0.967 | locus YJL092W, strain hpr5, active compounds read low 0.991 | locus YJL095W, strain BCK1 (second series), active compounds read low 0.993 | locus YJL095W, strain BCK1, active compounds read low 0.966 and 0.998 | locus YJL115W, strain asf1, active compounds read low 0.996 | locus YJL129C, strain trk1, active compounds read low 0.968 | locus YJL134W, strain LCB3, active compounds read low 0.997 | locus YJL154C, strain vps35, active compounds read low 0.999 | locus YJL164C, strain tpk1, active compounds read low 1.02 | locus YJL166W, strain qcr8, active compounds read low 1.01 | locus YJL168C, strain set2, active compounds read low 0.968 | locus YJL187C, strain SWE1 (second series), active compounds read low 0.999 | locus YJL187C, strain SWE1, active compounds read low 0.994 | locus YJR043C, strain POL32, active compounds read low 1.01 | locus YJR066W, strain TOR1, active compounds read low 0.994
